# Experimental data published in the supplement of paper PMC13380429.
# Values without a mark were called inactive.
# System: Vero E6 infected with SARS-CoV-2
# Assay: inhibition of SARS-CoV-2 cytopathic effect; higher = more antiviral protection, active = above 15
# Conditions: 48 h
Compound,inhibition of SARS-CoV-2 cytopathic effect (1 nM),inhibition of SARS-CoV-2 cytopathic effect (8.33 nM),inhibition of SARS-CoV-2 cytopathic effect (100 nM),inhibition of SARS-CoV-2 cytopathic effect (833.33 nM),inhibition of SARS-CoV-2 cytopathic effect (10000 nM)
O=[N+]([O-])c1ncc[nH]1 [azomycin-(2-nitroimidazole)],1.8%,1.77%,0.86%,2.21%,-0.1%
CCCCCCCCCCCCCCCCCCCCCC(=O)O,2.81%,2.25%,1.57%,0.29%,1.77%
CCOC(=O)N1CSC[C@H]1C(=O)O [telmesteine],1.96%,2.23%,2.74%,4.95%,-0.12%
CCN(CC)CCOc1ccccc1C(=O)CCc1ccccc1 [etafenone],1.2%,0.17%,-0.61%,0.23%,-3.07%
CNC(=O)N(C)N=O [nitrosodimethylurea],-0.7%,-0.84%,-4.76%,1.42%,-2.36%
Cc1cc2c(cc1CC(=O)c1sccc1S(=O)(=O)Nc1onc(C)c1Cl)OCO2 [sitaxentan],-0.88%,-1.81%,0.75%,1.22%,1.37%
OCCN1CCN(CCCN2c3ccccc3Sc3ccc(C(F)(F)F)cc32)CC1 [fluphenazine],-8.05%,-7.65%,-6.69%,-9.7%,20.5% (active)
CCCNC(C)(C)COC(=O)c1ccccc1 [meprylcaine],2.21%,-2.34%,-2.33%,-1.75%,-5.76%
